Measured values as given in PubChem BioAssay (NCI).
Compounds without any hit were thinned out: in the full panel of roughly 83,000, 20% have a hit.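 96-well plates, one dose, 48 hours. Percent growth reported; active if below 10.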 Values without a mark were called inactive. Activity calls are given as the source filed them.

tested on: HL-60(TB) leukemia; test: NCI-60 one-dose screen, 48 h (100 = growth as untreated, 0 = no growth, -100 = all killed); settings: 10 µM unless noted

**Q.** With `C=CCn1c(SCC(=O)c2ccc(OC)cc2)nnc1-c1ccc(OC)cc1` as the molecule, how does the growth read?
**A.** 90.8%

**Q.** With `CCCCCc1ccc(S(=O)(=O)N(C(C)=O)c2cccc(-c3csc(N(CCN4CCN(C)CC4)C(C)=O)n3)c2)cc1` as the molecule, how does the growth read?
**A.** -52.8% (active)

**Q.** Which growth does the source give for `OC1CCN(CCCOc2c3ccccc3nc3c2oc2ccccc23)CC1` here?
**A.** 6.8% (active)

**Q.** How did the growth turn out when `COc1cc(OC)c(S(N)(=O)=O)cc1C(=O)/C=C/c1ccccc1` was run?
**A.** 5.25% (active)

**Q.** For `Cc1nc(-c2cc3ccccc3c(N3CCN(C)CC3)n2)cs1`, which growth is on record?
**A.** 97.2%

**Q.** With `COc1ccc2[nH]cc(/C=N/Nc3nc4ccccc4s3)c2c1` as the molecule, how does the growth read?
**A.** 39.1%

**Q.** Which growth does the source give for `Cc1ccc(-c2cc3nc(C(Cl)Cl)nc(-c4ccc(S(=O)(=O)N(C)C)cc4)n3n2)cc1` here?
**A.** 74.9%

**Q.** With `CN(C)c1ccc(/C=C2\Cc3c(F)ccc(Br)c3C2=O)cc1` as the molecule, how does the growth read?
**A.** 79.6%

**Q.** For `Clc1ccc2oc3c(NCCCN4CCOCC4)c4ccccc4nc3c2c1`, which growth is on record?
**A.** 20.8%

**Q.** `COc1cc(C(C)=C(c2ccc(OCCN(C)C)cc2)c2ccc(OCCN(C)C)cc2)ccc1F` was tested. Which growth did it give?
**A.** 105%

**Q.** With `CNC(=O)c1cc(Oc2ccc3nc(NC(=O)c4ccc(N5CCOCC5)c(C(F)(F)F)c4)sc3c2)ccn1` as the molecule, how does the growth read?
**A.** 94.2%

**Q.** Which growth does the source give for `COc1ccc(C2CC(c3ccc(Nc4nc(NCCO)nc(N5CCOCC5)n4)cc3)=Nc3c(N)nc(N)nc3N2)cc1` (stereo unspecified) here?
**A.** 90.9%

**Q.** With `COc1ccc(-c2nn(-c3ccccc3)cc2/C=C/C(=O)c2ccc(NC(=O)CCCCCCC(=O)NO)cc2)cc1` as the molecule, how does the growth read?
**A.** 116%

**Q.** Which growth does the source give for `COc1ccc(CC(C)=C(c2ccc(OCCN3CCCC3)cc2)c2ccc(OCCN3CCCC3)cc2)cc1` here?
**A.** -64.2% (active)

**Q.** With `CCCCCCNC(=O)Oc1ccc(/C(=C(\C)c2ccc(Cl)cc2)c2ccc(OCCN(C)C)cc2)cc1` as the molecule, how does the growth read?
**A.** -8.4% (active)

**Q.** How did the growth turn out when `CC1=C(C)C(=O)C(Nc2cccc(C(F)(F)F)c2)=C(Br)C1=O` was run?
**A.** 54.7%

**Q.** How did the growth turn out when `NC1=NC2(CCCC2)N(c2ccc(S(=O)(=O)Nc3nccs3)cc2)C(N)=N1` was run?
**A.** 102%

**Q.** How did the growth turn out when `O=C(CSc1nc2ccccc2c(=O)n1-c1ccc(Cl)cc1)N/N=C/c1ccc(Oc2ccc(Cl)cc2)cc1` was run?
**A.** 111%

**Q.** Which growth does the source give for `O=c1oc2ccc(-c3ccc(F)cc3F)cc2c(=O)n1-c1cccc(C(F)(F)F)c1` here?
**A.** -32.7% (active)

**Q.** `NC/C(=C/F)COc1ccc2nc(NCc3cccnc3)oc2c1` was tested. Which growth did it give?
**A.** 125%

**Q.** With `O=C1CSC(c2cn(-c3ccccc3)nc2-c2ccc(Cl)cc2)N1c1ccccc1` (stereo unspecified) as the molecule, how does the growth read?
**A.** 117%

**Q.** `COc1ccc(NS(=O)(=O)c2ccc(-c3cnc(C4CC4)o3)cc2)cc1Cl` was tested. Which growth did it give?
**A.** 3.27% (active)

**Q.** Which growth does the source give for `COc1ccccc1-n1cc(C#N)c(N)c1C(=O)c1ccc(Br)cc1` here?
**A.** 35.8%

**Q.** With `C#C[C@]1(O)CC[C@H]2[C@@H]3CC=C4c5sc(-c6ccccn6)nc5CC[C@]4(C)[C@H]3CC[C@@]21C` as the molecule, how does the growth read?
**A.** 41.4%

**Q.** For `C/C(=C(\c1ccc(O)cc1)c1ccc(OCCN2CCCCCC2)cc1)c1ccc(Cl)cc1`, which growth is on record?
**A.** -49.2% (active)

**Q.** How did the growth turn out when `CCOc1ccc2nc(NC(=O)Nc3ccccc3C)sc2c1` was run?
**A.** 15.3%
